Measured values: PubChem BioAssay AID624288 (National Center for Advancing Translational Sciences (NCATS), 2012)
The campaign covered roughly 340,000 compounds. About 1,400 (0.41%) were called active. A call without a number means that no potency is given here. About 4% were inconclusive and are not listed. Calls come from the whole dose curve; cell line not stated here. This excerpt belongs to a sample that is enriched for actives.

Test: qHTS for Antagonists of gsp, the Etiologic Mutation Responsible for Fibrous Dysplasia/McCune-Albright Syndrome: qHTS; note: nearly all actives have a fitted effect of over 65% in size
Conditions: gsp-mutant cells, cAMP HTRF, 30 min; series mostly up to 76.9 µM
In short: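 HTRF cAMP read-out (cAMP-d2 plus anti-cAMP antibody-K in lysis buffer, 30 min RT). Before lysis, cells are exposed to compounds with […] for 30 min at 37C in DPBS containing Ca/Mg, BSA and Tween 20.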
Potency is the fitted concentration of half-maximal effect.

Row | Compound | Potency
1 | Cc1nc(Nc2ccccc2C)c2cnn(C)c2n1 | inactive
2 | CCOC(=O)[C@H]1[C@H]2COc3ccc(Br)cc3[C@@H]2N2C(=O)CN(C)C(=O)[C@@]12C | inactive
3 | Cc1cccc(N=Nc2c(C)[nH]n(-c3ccccc3)c2=O)c1 | inactive
4 | COc1ccc(CNCCCn2cnc3c(OCc4ccccc4)ncnc32)cc1 | inactive
5 | COc1ccc(-c2nn(-c3ccccc3)cc2/C=C2/SC(=S)N(CCCC(=O)O)C2=O)c(C)c1 | 31.6 µM (active)
6 | c1ccc(CCc2ccccn2)cc1 | inactive
7 | Cc1ccc(OCCNC(=O)c2cccc(S(=O)(=O)N3CCN(Cc4ccccc4)CC3)c2)cc1 | inactive
8 | NC(=O)C1(Nc2ccc([N+](=O)[O-])cc2)CCCC1 | inactive
9 | CS(=O)(=O)c1ccc2nc(NC(=O)c3ccc(Cl)nc3)sc2c1 | 31.6 µM (active)
10 | O=C(NC1=CC(=O)c2ccccc2C1=O)c1ccccc1 | inactive
11 | COc1ccc(C(CNC(=O)c2cc(S(=O)(=O)Nc3cccc(C)c3)ccc2C)N2CCCC2)cc1 (stereo not given) | inactive
12 | Cc1ccc(S(=O)(=O)N2CCN(C(=O)c3cc(S(=O)(=O)N4CCOCC4)ccc3F)CC2)cc1 | inactive
13 | COCCSc1nnc(NC(=O)CCS(=O)(=O)Cc2ccccc2)s1 | inactive
14 | COc1cc(/C=C/CNC[C@H]2O[C@@H](n3cnc(C(N)=O)n3)[C@H](O)[C@@H]2O)ccc1O | inactive
15 | CCOC(=O)c1ccccc1OC(=O)Oc1ccccc1C(=O)OCC | inactive
16 | CC(C)Cc1nnc(N)s1 | inactive
17 | Cc1cn(C2CC(O)C(CO)O2)c(=O)n(CCCc2ccccc2)c1=O (stereo not given) | inactive
18 | O=C1NCC(Nc2ccccc2)C(=O)N1 (stereo not given) | inactive
19 | CC(=O)Nc1ccc(C(=O)Nc2cc(S(=O)(=O)N3CCOCC3)ccc2N2CCOCC2)cc1 | inactive
20 | CSc1ncnc2c1ncn2CC(=O)C1CCC2C3CCC4=CC(=O)CCC4(C)C3CCC12C (stereo not given) | 31.6 µM (active)
21 | Cc1onc(-c2c(F)cccc2Cl)c1C(=O)Nc1cccc(S(=O)(=O)N2CCCCC2)c1 | inactive
22 | COc1ccc(-n2cnc3cc(NCc4ccco4)ccc32)cc1 | inactive

Row | Compound | Potency
23 | O=C(NCC1(N2CCCCC2)CCCCC1)c1cccc(S(=O)(=O)Nc2ccccc2Cl)c1 | inactive
24 | Cc1cccc(NC(=O)c2nc(S(=O)(=O)Cc3ccccc3)ncc2Cl)c1 | inactive
25 | COC(C[C@@H](O)C[C@@H](O)[C@H](C)OCc1ccccc1)OC | inactive
26 | O=C1COc2c1ccc(O)c2O | inactive
27 | O=C(Nc1ccc2ccccc2c1)Nc1ccc2snnc2c1 | 31.6 µM (active)
28 | COc1ccc(S(=O)(=O)N(C)C[C@@H]2Oc3ccc(NC(=O)Nc4c(C)noc4C)cc3C(=O)N([C@H](C)CO)C[C@@H]2C)cc1 | 7.94 µM (active)
29 | Cc1ccc(S(=O)(=O)CCC(=O)OCC(=O)N(C)Cc2ccccc2)cc1 | inactive
30 | N#Cc1c(-c2ccccc2)nc(SCc2cccc(C(F)(F)F)c2)[nH]c1=O | 50.1 µM (active)
31 | Nc1nonc1-n1nnc(C(=O)N/N=C/c2c[nH]c3ccccc23)c1-c1ccccc1 | 31.6 µM (active)
32 | Cc1nn(-c2ccccc2)c(C)c1NC(=O)COC(=O)c1cc(Cl)ccc1O | inactive
33 | Cn1c(=O)n(C)c2cc(/C=N/NC(=O)c3cccc(Br)c3)ccc21 | inactive
34 | CC(=O)Oc1ccc2c(c1)C(=O)c1ccccc1C2=O | inactive
35 | CCCCN(C(=O)c1cccc(N2C(=O)c3ccccc3C2=O)c1)c1c(N)n(CCCC)c(=O)[nH]c1=O | inactive
36 | CN(C)C(=S)N=c1ssc(=S)n1Cc1ccco1 | inactive
37 | CCn1c(=O)c(C(=O)NCc2ccc3c(c2)OCO3)c(O)c2ccccc21 | inactive
38 | O=C(N/N=C/c1cccc(Br)c1)c1ccc(N2CCCC2=O)cc1 | 31.6 µM (active)
39 | CC(=O)N1CCCc2cc(S(=O)(=O)N3CCCC(C(=O)NCc4ccc(Cl)cc4)C3)ccc21 (stereo not given) | inactive
40 | COC(=O)Cc1nc2c(N)nc(N)nc2[nH]c1=O | inactive
41 | CC1C(C)N(C(=O)CCl)c2ccccc2N1C(=O)CCl (stereo not given) | inactive
42 | COC1C(CO)OC(n2cnc3c(=S)nc(N)[nH]c32)C1O (stereo not given) | inactive
43 | CCOC(=O)N(Cc1ccccc1)C1CC1 | inactive
44 | O=C(O)c1ccc(Cn2cnc3c(=S)nc[nH]c32)cc1 | inactive

Row | Compound | Potency
45 | O=C(O)c1ccccc1NC(=O)c1ccccc1-c1ccccc1C(=O)O | inactive
46 | Cc1ccc(C)c(S(=O)(=O)N2CCN(CC(=O)Nc3ccc([N+](=O)[O-])cc3)CC2)c1 | inactive
47 | Cc1ccc(C)c(S(=O)(=O)N(C)c2ccc(OC(=O)C3CCN(C(=O)c4ccc(F)cc4)CC3)cc2)c1 | inactive
48 | OCCN1CCN(CCO)C1=S | inactive
49 | O=C(CCC(=O)N1CCN(S(=O)(=O)c2ccc(Cl)cc2)CC1)NCc1cccc(C(F)(F)F)c1 | 35.5 µM (active)
50 | CN(CCO)S(=O)(=O)c1ccc2c(c1)C(=O)c1cc(S(=O)(=O)N(C)CCO)ccc1-2 | 8.91 µM (active)
51 | COc1ccc2sc(-c3ccc(N(C)C)cc3)c(-c3ccc4cc[nH]c4c3)c2c1 | inactive
52 | O=C(CCc1ccccc1)Nc1ncc([N+](=O)[O-])s1 | inactive
53 | CSc1ncc(Cl)c(C(=O)Nc2cc(C)ccc2C)n1 | inactive
54 | CC(=O)N1CCc2ccc(N)cc21 | inactive
55 | CC(NC(=O)CCC(=O)N1CCN(S(=O)(=O)c2ccc(Cl)cc2)CC1)c1ccccc1 (stereo not given) | inactive
56 | O=C(Nc1nc2ccccc2s1)c1ccc2c(c1)OCO2 | inactive
57 | COc1ccc(CNCCCNCc2ccc(OC)c(OC)c2)cc1OC | inactive
58 | O=C(O)c1ccc(NN=CC2=C(N3CCOCC3)/C(=C/c3ccccc3)CC2)cc1 | 10 µM (active)
59 | O=C(Nc1nc(-c2ccc3c(c2)OCO3)cs1)c1ccncc1 | 39.8 µM (active)
60 | Cc1cc2ccccn2c1C(=O)c1cccc(S(=O)(=O)N2CCOCC2)c1 | 31.6 µM (active)
61 | CC(Nc1ccc([N+](=O)[O-])cc1[N+](=O)[O-])c1ccccc1 (stereo not given) | inactive
62 | O=C(c1cccc(F)c1)N1CCN(c2ccc([N+](=O)[O-])c(N3CCCCC3)c2)CC1 | inactive
63 | Cc1nnc(SCC(=O)Nc2cccc(N)c2)n1-c1ccccc1 | inactive
64 | CCSc1nsc(NC(=O)Nc2cccc(C(C)=O)c2)n1 | 25.1 µM (active)
65 | Cc1ccc(CSc2nc(-c3ccccc3)c(C#N)c(=O)[nH]2)cc1 | inactive
66 | FC(F)(F)c1ccc(-c2cccc3c2C2CC3CCN2Cc2ccccc2)cc1 (stereo not given) | inactive

Row | Compound | Potency
67 | O=C1NC(c2ccccc2)Cc2ccncc21 (stereo not given) | inactive
68 | NC(CSC1(c2ccccc2)c2ccccc2-c2ccccc21)C(=O)O (stereo not given) | inactive
69 | CCN1CCN(Cc2c(O)ccc3c(=O)c(-c4ccc(OC)c(OC)c4)c(C(F)(F)F)oc23)CC1 | inactive
70 | CC(=O)N(C1=C(Cl)C(=O)c2ccccc2C1=O)c1ccc(C(=O)O)cc1 | 50.1 µM (active)
71 | O=C(NCCc1csc(-c2ccccc2)n1)c1ccccc1F | inactive
72 | COc1cc(NC(=O)C2=CC(c3ccco3)=NS(=O)(=O)N2C)cc(OC)c1OC | inactive
73 | COc1ccc(Cl)cc1C=CC=Nc1ccc(S(N)(=O)=O)cc1 | inactive
74 | OCC1(CO)CC2(C1)CC(CO)(CO)C2 | inactive
75 | CCC(=C/c1sc2ccc3ccccc3c2[n+]1C)/C=C1\Sc2ccc3ccccc3c2N1C | 35.5 µM (active)
76 | O=C(Nc1c(Br)cc2c(c1Br)Cc1cc([N+](=O)[O-])ccc1-2)C(Cl)Cl | inactive
77 | O=C(NN=Cc1ccccc1O)NN=Cc1ccccc1O | inactive
78 | CCCc1cc(=O)n2[nH]c(C)c(-c3ccc(Cl)cc3)c2n1 | inactive
79 | Cc1ccnc(NS(=O)(=O)c2ccc(NC(=O)c3oc4ccc(F)cc4c3C)cc2)n1 | 22.4 µM (active)
80 | Cc1ccc(-c2csc(-c3c[nH]c4ccccc34)n2)cc1 | inactive
81 | NC(=O)C1(Nc2ccc(-c3ccccc3)cc2)CCCC1 | inactive
82 | COc1ccc(/C=C2/SC(=O)N(CCCCCC(=O)Nc3ccccc3C(=O)O)C2=S)cc1 | 22.4 µM (active)
83 | Cc1cccc(NC(=S)N2CCC(C(=O)c3ccc(F)cc3)CC2)c1 | inactive
84 | CCCNC(=O)CCn1nc(-c2ccccc2)c2ccccc2c1=O | inactive
85 | O=C(OCCOc1ccccc1F)c1cc(S(=O)(=O)N2CCOCC2)ccc1F | inactive
86 | Cc1ccc(SCC(=O)N2CCN(c3ccc(F)cc3)CC2)cc1 | inactive
87 | NC1=NOC(=O)C1C1CCCCC1 (stereo not given) | inactive
88 | CSc1nnc(NC(=O)c2nc(S(=O)(=O)Cc3ccc(C)cc3)ncc2Cl)s1 | 15.8 µM (active)

Row | Compound | Potency
89 | COc1ccc(-c2ccc3c(c2)C2CC3CCN2CCC#N)cc1 (stereo not given) | inactive
90 | CC1CCCCC1NCC(=O)Nc1ccccc1C(=O)Nc1ccccc1 (stereo not given) | inactive
91 | CC(C)(C)OC(=O)N1CCC(C(=O)Nc2cccc(C(=O)NCCc3ccccc3)c2)CC1 | inactive
92 | COc1ccc(CNC(=O)COC(=O)c2ccc(C)c(S(=O)(=O)N3CCOCC3)c2)cc1OC | inactive
93 | CC(C)OCCCNc1ncnc2c1[nH]c1ccc(F)cc12 | 39.8 µM (active)
94 | O=C(NNC(=O)c1ccc2ccccc2c1)c1ccc(Cl)cc1 | inactive
95 | CC(C)OC(=O)c1ccc(NCc2cc(O)ccc2O)cc1Cl | inactive
96 | CCOC(=O)c1ccccc1NC(=O)CSc1nc2c(sc(=S)n2CC)c(=O)[nH]1 | inactive
97 | O=[N+]([O-])c1ccccc1/C=N/n1c(COc2ccccc2)n[nH]c1=S | inactive
98 | Cn1c(=O)[nH]c2c(c(C(=O)O)nn2C)c1=O | inactive
99 | CCC1([N+](=O)[O-])COC(c2ccc(C)cc2)OC1 (stereo not given) | inactive
100 | CSc1nsc(NC(=O)Nc2ccccc2)n1 | inactive
101 | CC(=O)N1CCCc2cc(S(=O)(=O)CCC(=O)N3CCN(c4ccccc4)CC3)ccc21 | inactive
102 | CCOc1ccc(NC(=O)c2nc(SCC)ncc2Cl)cc1 | inactive
103 | CCCN(CC(=O)Nc1ccccc1C)C(=O)c1ccc(OCC(=O)N2CCOCC2)c(OCC)c1 | inactive
104 | Cc1ccc(S(=O)(=O)c2cc3c(=O)n4cccc(C)c4nc3n(CCc3ccccc3)c2=N)cc1C | inactive
105 | CC(=O)c1cccc(NC(=S)N2CCCC2)c1 | inactive
106 | O=C1CC(c2ccccc2)=NN1c1ccc([N+](=O)[O-])cc1 | 35.5 µM (active)
107 | Cc1cc(NC(=O)COc2ccccc2C#N)no1 | 31.6 µM (active)
108 | COc1cccc(CNS(=O)(=O)c2ccc3c(c2)CC(C)N3C(=O)C2CCC2)c1 (stereo not given) | inactive
109 | Fc1ccccc1/C=N/n1c(-c2cccnc2)n[nH]c1=S | 28.2 µM (active)
110 | Cc1cc(C(=O)NC2CCCc3c2cnn3-c2cccc(C)c2C)c(C)o1 (stereo not given) | inactive
